Cytotoxicity (signal decrease) data for 60 molecules are collected here from PubChem BioAssay AID651742 (Broad Institute, 2012).

The whole screen tested about 5,600 compounds, of which about 780 (14%) were called active. Roughly 3% stayed inconclusive and do not appear here. A selection follows. Values without a mark were called inactive.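 The calls were made as follows: active = mean signal decrease across replicates above about 35% based on untreated-well scatter, with enough replicates individually passing (limit read from the data); inconclusive = no rule stated though some were filed; inactive = the rest.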

The experiment in a line: NIH3T3 cell viability loss – cherry-pick, single point, cytotoxicity control for T. cruzi proliferation inhibitor project, confirmation (AID 651742).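 Also: 0% = median of neutral control wells and 100% = median of positive control wells.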 As to conditions: NIH/3T3 viability, CellTiter-Glo ATP luminescence, 90 h; at 8.35 µM; hits give high values. A general note: ATP-based viability assays read luminescence as a measure of living cells.
In the case of `C[C@H](CO)N1C[C@H](C)[C@@H](CN(C)S(=O)(=O)c2cccc(F)c2)OCc2ccccc2-c2c(n(C)c3ccccc23)C1=O`, the cytotoxicity (signal decrease) is -5.9%.
To `Cc1ccc(S(=O)(=O)Nc2ccc3c(c2)C(=O)N([C@H](C)CO)C[C@H](C)[C@H](CN(C)C(=O)Nc2ccc(F)cc2)OCCCC[C@H](C)O3)cc1` belongs -4.04%; to `C[C@H]1CN([C@@H](C)CO)S(=O)(=O)c2ccc(C#CCN(C)C)cc2O[C@@H]1CN(C)Cc1ccc(F)cc1`, 48.1% (active); to `CN(C)C(=O)c1ccc(-c2ccc([C@@H]3[C@H](CO)N4CCCCN(S(C)(=O)=O)C[C@@H]34)cc2)cc1`, 5.37%.
To `C[C@H](CO)N1C[C@H](C)[C@H](CN(C)C(=O)C2CCCCC2)Oc2ncc(C#Cc3cccc(F)c3)cc2C1=O` belongs 25.3%; to `OC[C@@H]1[C@H](c2ccc(C#CC3(O)CCCC3)cc2)[C@H]2CN(Cc3cncnc3)CCCCN12`, 13.7%; to `C[C@@H]1CN([C@@H](C)CO)C(=O)Cc2cc(NC(=O)C3CCCCC3)ccc2O[C@@H]1CN(C)Cc1ccc(C(=O)Nc2ccccc2N)cc1`, 37.8% (active).
As for `C[C@@H]1CN([C@H](C)CO)C(=O)c2cc(NS(=O)(=O)c3cccs3)ccc2O[C@@H](C)CCCCO[C@@H]1CN(C)S(=O)(=O)c1ccc(Cl)cc1`, the cytotoxicity (signal decrease) is -7.98%.
Next, `O=C(c1ccncc1)N1CCCCN2[C@H](CO)[C@H](c3ccc(-c4ccccc4)cc3)[C@H]2C1`: 6.21%.
To `C[C@@H]1CCCCO[C@H](CN(C)C(=O)Nc2ccc(C(F)(F)F)cc2)[C@H](C)CN([C@H](C)CO)C(=O)c2cc(NC(=O)Nc3ccc(C(F)(F)F)cc3)ccc2O1` belongs -8.85%; to `COCC(=O)N(C)C[C@@H]1Oc2ncc(C#Cc3ccccc3OC)cc2C(=O)N([C@@H](C)CO)C[C@H]1C`, 1.95%; to `Cc1ccc(S(=O)(=O)N(C)C[C@@H]2Oc3ncc(-c4cc5ccccc5o4)cc3C(=O)N([C@H](C)CO)C[C@@H]2C)cc1`, 38.6% (active).
To `CCC(=O)N(C)C[C@@H]1Oc2cc(C#CCN(C)C)ccc2S(=O)(=O)N([C@H](C)CO)C[C@H]1C` belongs -1.94%; to `COc1cccc(S(=O)(=O)N2CCCCN3[C@H](C2)[C@H](c2ccc(C#CC(C)C)cc2)[C@@H]3CO)c1`, 19.3%.
Consider `O=S(=O)(Cc1ccccc1)N1CCCCN2[C@@H](CO)[C@H](c3ccc(-c4ccccc4)cc3)[C@@H]2C1`, for which the cytotoxicity (signal decrease) is 41.5% (active).
`C[C@@H]1CN([C@@H](C)CO)C(=O)c2cc(C#Cc3ccccc3)cnc2O[C@H]1CN(C)C(=O)c1ccccn1`: the cytotoxicity (signal decrease) is 15.5%.
To `O=C(C1CCCC1)N1CCCCN2[C@@H](CO)[C@H](c3ccc(-c4cccc(F)c4)cc3)[C@@H]2C1` belongs 25.5%; to `Cc1ccccc1-c1ccc([C@H]2[C@H]3CN(S(=O)(=O)c4ccc(F)cc4)CCCCN3[C@H]2CO)cc1`, 12%.
To `CCCC#Cc1ccc2c(c1)O[C@@H](CN(C)C(=O)c1ccccc1F)[C@H](C)CN([C@H](C)CO)S2(=O)=O` belongs 19.4%; to `Cc1ccc(-c2ccc3c(c2)O[C@H](CN(C)C)[C@@H](C)CN([C@H](C)CO)S3(=O)=O)cc1`, -0.56%.
To `C[C@@H](O)C#Cc1ccc([C@@H]2[C@H](CO)N3CCCCN(S(=O)(=O)c4ccccc4)C[C@@H]23)cc1` belongs 1.19%; to `Cc1ccc(S(=O)(=O)N(C)C[C@@H]2OCCCC[C@@H](C)Oc3ccc(NS(=O)(=O)c4ccc(F)cc4)cc3C(=O)N([C@H](C)CO)C[C@H]2C)cc1`, -0.859%.
For `CC(=O)N(C)C[C@H]1Oc2cc(C#CCN(C)C)ccc2S(=O)(=O)N([C@@H](C)CO)C[C@@H]1C`, the cytotoxicity (signal decrease) was 4.99%.
Next, `Cc1ccccc1-c1ccc([C@@H]2[C@H](CO)N3CCCCN(S(=O)(=O)c4ccc(F)cc4)C[C@@H]23)cc1`: 43.8% (active).
With `COc1ccc(C#Cc2cnc3c(c2)C(=O)N([C@@H](C)CO)C[C@H](C)[C@@H](CN(C)C(C)=O)O3)cc1`, the cytotoxicity (signal decrease) is -3.17%.
Next, `O=C(Nc1cccc(F)c1)N1CCCCN2[C@H](CO)[C@H](c3ccc(C#CC4CC4)cc3)[C@@H]2C1`: 35.2% (active).
To `CN1c2ccc(-c3ccccc3)cc2[C@@H]2[C@@H](CCN2C(=O)c2ccncc2)[C@@H]1CO` belongs 5.49%.
On to `CC(C)C#Cc1ccc([C@H]2[C@H](CO)N3CCCCN(C(=O)NC(C)C)C[C@@H]23)cc1`, for which the cytotoxicity (signal decrease) is 13.1%.
To `CN(C)CC#Cc1ccc([C@H]2[C@H]3CN(S(=O)(=O)c4ccccc4F)CCCCN3[C@H]2CO)cc1` belongs 20.2%; to `C[C@@H]1CCCCO[C@@H](CN(C)C(=O)Nc2ccc(F)cc2)[C@H](C)CN([C@H](C)CO)C(=O)c2cc(NC(=O)Nc3cccc4ccccc34)ccc2O1`, 1.18%; to `CCS(=O)(=O)N1CCCCN2[C@@H](CO)[C@@H](c3ccc(-c4ccccc4)cc3)[C@@H]2C1`, 18.2%.
For `C[C@@H]1CN([C@@H](C)CO)C(=O)c2cc(C#CC3CCCCC3)cnc2O[C@H]1CN(C)S(=O)(=O)c1ccccc1`, the cytotoxicity (signal decrease) is 17.3%.
To `CC(C)(C)[S@@](=O)N1Cc2cc(C(=O)NCc3ccc4c(c3)OCO4)nc(-c3cccc(-c4ccccc4)c3)c2[C@H]1CCO` belongs 24%.
Next, `C[C@@H]1CN([C@H](C)CO)C(=O)c2cc(/C=C/c3ccccc3)cnc2O[C@@H]1CN(C)Cc1ccncc1`: 0.61%; `C[C@H]1CN([C@@H](C)CO)S(=O)(=O)c2ccc(C3=CCCCC3)cc2O[C@@H]1CN(C)Cc1ccccc1`: 119% (active).
For `CNC[C@@H]1Oc2cc(C#CCC3CCCC3)ccc2S(=O)(=O)N([C@H](C)CO)C[C@H]1C`, the cytotoxicity (signal decrease) was -4.17%.
With `C[C@H]1CN([C@@H](C)CO)C(=O)c2ccccc2-c2ccccc2CO[C@@H]1CN(C)S(=O)(=O)c1ccc(C(F)(F)F)cc1`, the cytotoxicity (signal decrease) was 38.8% (active).
Take `C[C@H]1CN([C@@H](C)CO)C(=O)Cc2cc(NC(=O)Cc3cn(C)c4ccccc34)ccc2O[C@@H]1CN(C)Cc1ccccc1`: the cytotoxicity (signal decrease) was -12.8%.
To `CCc1cnc(N2[C@H](C#N)[C@H](c3ccc(C4=CCCC4)cc3)[C@@H]2CO)s1` belongs 9.56%; to `CCC(=O)N1CCCCN2[C@H](C1)[C@@H](c1ccc(/C=C/c3ccccc3)cc1)[C@@H]2CO`, 38.9% (active); to `C[C@@H]1CCCCO[C@H](CN(C)S(=O)(=O)c2ccc(F)cc2)[C@H](C)CN([C@@H](C)CO)C(=O)c2cc(NS(=O)(=O)c3ccccc3)ccc2O1`, -7.76%.
On to `COc1ccc(S(=O)(=O)Nc2ccc3c(c2)C(=O)N([C@@H](C)CO)C[C@H](C)[C@H](CN(C)Cc2ccc(C(F)(F)F)cc2)O3)cc1`, for which the cytotoxicity (signal decrease) is 3.37%.
To `C[C@H]1CN([C@@H](C)CO)C(=O)Cc2cc(NC(=O)Cc3cn(C)c4ccccc34)ccc2O[C@@H]1CN(C)Cc1ccc(C(F)(F)F)cc1` belongs 7.48%.
Next, `CCCC#Cc1ccc([C@H]2[C@H](CO)N3CCCCN(C(=O)c4ccc5c(c4)OCO5)C[C@@H]23)cc1`: 35.2% (active); `N#Cc1ccc(-c2ccc3c(c2)[C@@H]2[C@@H](CCN2C(=O)Cc2ccncc2)[C@@H](CO)N3)cc1`: 8.03%.
Consider `COc1ccc(NC(=O)N(C)C[C@@H]2OCCCC[C@@H](C)Oc3ccc(NS(=O)(=O)c4ccc(Cl)cc4)cc3C(=O)N([C@H](C)CO)C[C@H]2C)cc1`, for which the cytotoxicity (signal decrease) is -38.7%.
Turning to `COc1ccc(S(=O)(=O)N2CCCCN3[C@H](CO)[C@@H](c4ccc(C#CC(C)C)cc4)[C@H]3C2)cc1`, the cytotoxicity (signal decrease) was 27.6%.
Next, `CNC[C@H]1OCCCC[C@H](C)Oc2ccc(NC(=O)Nc3c(C)noc3C)cc2C(=O)N([C@H](C)CO)C[C@H]1C`: 6.78%; `Cc1ccc(-c2cnc3c(c2)C(=O)N([C@@H](C)CO)C[C@@H](C)[C@H](CN(C)Cc2ccccc2F)O3)cc1`: 33%; `O=C(c1cnccn1)N1CC[C@@H]2[C@H](CO)Nc3ccc(-c4cccc(F)c4)cc3[C@@H]21`: 32.9%.
To `CCC(=O)N1CC[C@@H]2[C@@H](CO)N(C)c3ccc(-c4cccc(OC)c4)cc3[C@@H]21` belongs -4.46%; to `O=C(Nc1ccccc1)N1CCCCN2[C@H](CO)[C@@H](c3ccc(C#Cc4ccccn4)cc3)[C@H]2C1`, 1.29%; to `C[C@@H]1CN([C@H](C)CO)C(=O)c2cccc(NC(=O)c3ccc(-c4nccs4)cc3)c2O[C@@H]1CN(C)C(=O)Nc1ccc(C(F)(F)F)cc1`, 26%.
Next, `C[C@H]1CN([C@@H](C)CO)S(=O)(=O)c2ccc(C#CC3CCCC3)cc2O[C@H]1CN(C)C(=O)Cc1ccncc1`: 6.81%.
As for `COc1ccc(-c2ccc([C@H]3[C@H]4CN(C(=O)c5ccc6c(c5)OCO6)CCCCN4[C@H]3CO)cc2)cc1`, the cytotoxicity (signal decrease) is 44.1% (active).
To `C[C@H](CO)N1C[C@H](C)[C@@H](CN(C)Cc2ccc(C(=O)Nc3ccccc3N)cc2)Oc2c(NC(=O)c3ccc(-c4nccs4)cc3)cccc2C1=O` belongs -13.6%; to `C[C@@H]1CN([C@H](C)CO)S(=O)(=O)c2ccc(C#CC3CCCC3)cc2O[C@@H]1CN(C)Cc1cccnc1`, 48.5% (active).
Next, `C[C@@H]1CN([C@@H](C)CO)C(=O)c2cc(NC(=O)Nc3ccc(C(F)(F)F)cc3)ccc2O[C@@H](C)CCCCO[C@H]1CN(C)C(=O)c1ccccc1`: 23.5%; `C[C@H]1CCCCO[C@@H](CN(C)S(=O)(=O)c2cccs2)[C@@H](C)CN([C@@H](C)CO)C(=O)c2cc(NS(=O)(=O)c3ccc(Cl)cc3)ccc2O1`: 5.91%; `O=C(C1CCC1)N1CCCCN2[C@H](CO)[C@H](c3ccc(-c4ccncc4)cc3)[C@@H]2C1`: -4.89%.
